According to PubChem BioAssay (NCATS):
Records with an inconclusive call do not appear. The source made the active and inactive calls. Unless noted, calls follow the shape of the dose curve; as a rule, active = well fitted curve in the direction sought with a large enough effect; inconclusive = small, poorly fitted or top-dose-only effect, or another doubt; inactive = no such curve, though single readings can be large; an effect the other way counts as inactive or inconclusive.

Tests used:
[1] = target: Cytochrome P450 3A4 (Homo sapiens) (UniProt P08684); experiment: qHTS Assay for Inhibitors and Substrates of Cytochrome P450 3A4 (AID 884); also: nearly all actives have a fitted effect of over 50% in size; also: potency is read from the fitted curve at half-maximal effect; as to activity change, negative = inhibition: % is scaled to controls: 0 for no effect and ±100 for the full control effect
Sequence of Cytochrome P450 3A4 (Homo sapiens) (P08684 whole entry, looked up): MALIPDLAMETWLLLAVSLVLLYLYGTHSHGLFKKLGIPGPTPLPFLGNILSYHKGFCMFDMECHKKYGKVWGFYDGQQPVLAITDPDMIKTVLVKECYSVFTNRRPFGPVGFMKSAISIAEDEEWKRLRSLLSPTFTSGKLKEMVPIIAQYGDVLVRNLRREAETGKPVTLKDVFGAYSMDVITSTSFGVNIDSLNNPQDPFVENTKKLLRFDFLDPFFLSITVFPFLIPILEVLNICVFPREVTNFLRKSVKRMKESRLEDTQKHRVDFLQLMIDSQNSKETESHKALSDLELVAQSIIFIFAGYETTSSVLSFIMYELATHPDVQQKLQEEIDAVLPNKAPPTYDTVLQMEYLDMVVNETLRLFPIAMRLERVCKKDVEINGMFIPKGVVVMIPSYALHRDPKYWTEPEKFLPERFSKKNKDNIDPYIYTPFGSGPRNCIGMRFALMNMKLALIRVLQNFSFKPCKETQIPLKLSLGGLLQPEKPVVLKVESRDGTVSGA
How it was run: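 Luminescent readout of luciferin produced by CYP3A4 (20 nM) dealkylation of Luciferin-PPXE, 25 uM (its KM). NADPH-driven reaction ran 60 min at RT after 10 min compound preincubation; data scaled to 57 uM ketoconazole as 100% inhibition.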

[2] = Confirmation and Secondary Assay for Modulators of Hemoglobin Beta Chain Splicing at IVS2 654 locus (AID 910);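 also: per-well total GFP intensity by laser scanning cytometry after 2-day treatment; % of control where 0% means no effect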
How it was run: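 HeLa cells stably carrying EGFP interrupted by mutant beta-globin IVS2-654 intron (CMV-driven) were treated with compound for 2 days at 37C; corrected splicing was scored as total peak GFP intensity per well (488 nm excitation, 500-520 nm emission).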

[3] = Confirmation and Secondary Assay for Modulators of Hemoglobin Beta Chain Splicing at IVS2 705 locus (AID 930);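 also: HeLa cells stably expressing the EGFP-705 splicing reporter; % of control where 0% means no effect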
How it was run: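 Restored EGFP fluorescence after 2-day compound exposure reports splicing correction in IVS2-705 EGFP reporter HeLa cells; positive control was 500 nM splice-blocking PNA oligo. Signal measured as well total peak GFP intensity (488 nm excitation).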

[4] = qHTS Assay for Lipid Storage Modulators (AID 1519; calls by dose curve); conditions: Drosophila S3 cells, BODIPY lipid droplet/cell ratio, laser cytometry, cells loaded with oleic acid; for activity change, negative = inhibition: at 57.5 µM (top of the series)
How it was run: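 Cells seeded at 5,000 per well were treated with compounds over a concentration series and loaded with oleic acid (400 uM, as added). Lipid droplet fluorescence (488 nm excitation, 500-530 nm channel) was read by laser-scanning cytometry and normalized to 20 uM Triacsin C.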

[5] = target: Ubiquitin carboxyl-terminal hydrolase 1 (Homo sapiens) (UniProt O94782); experiment: Inhibitors of USP1/UAF1: Pilot qHTS (AID 504865);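 also: rhodamine fluorescence freed from ubiquitin-rhodamine substrate followed over time; top concentration of the series differs between compounds; % is scaled to controls: 0 for no effect and ±100 for the full control effect; nearly all actives have a fitted effect of over 35% in size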
Sequence of Ubiquitin carboxyl-terminal hydrolase 1 (Homo sapiens) (O94782 whole entry, looked up): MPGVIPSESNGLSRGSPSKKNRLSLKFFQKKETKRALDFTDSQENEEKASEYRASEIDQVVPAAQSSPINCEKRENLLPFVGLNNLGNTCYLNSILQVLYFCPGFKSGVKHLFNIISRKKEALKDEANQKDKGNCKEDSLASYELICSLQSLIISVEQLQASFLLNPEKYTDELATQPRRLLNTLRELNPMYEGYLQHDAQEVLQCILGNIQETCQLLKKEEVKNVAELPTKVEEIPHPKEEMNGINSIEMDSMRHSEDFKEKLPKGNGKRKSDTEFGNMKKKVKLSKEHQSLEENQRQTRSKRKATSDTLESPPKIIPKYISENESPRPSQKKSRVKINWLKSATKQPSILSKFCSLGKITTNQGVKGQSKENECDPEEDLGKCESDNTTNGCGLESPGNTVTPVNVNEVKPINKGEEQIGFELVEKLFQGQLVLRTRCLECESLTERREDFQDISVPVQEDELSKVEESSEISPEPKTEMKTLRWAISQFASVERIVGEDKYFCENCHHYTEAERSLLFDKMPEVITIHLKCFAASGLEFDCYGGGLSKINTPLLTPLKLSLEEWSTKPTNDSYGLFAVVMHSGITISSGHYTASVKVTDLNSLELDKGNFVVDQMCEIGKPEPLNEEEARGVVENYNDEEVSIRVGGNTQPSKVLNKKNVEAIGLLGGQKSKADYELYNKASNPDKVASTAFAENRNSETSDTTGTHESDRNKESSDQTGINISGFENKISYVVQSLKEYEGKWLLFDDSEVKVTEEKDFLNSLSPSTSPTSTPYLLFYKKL
How it was run: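 1nM USP1/UAF1 + cpd, 15 min RT; start w/ Ub-Rho 150nM final; kinetic FL 480/540 nm, 6 reads q60 s. Buffer 50mM HEPES pH 7.8, 0.5mM EDTA, 1mM TCEP, 0.01% Tween-20, 0.1 mg/ml BSA.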

[6] = qHTS assay for small molecule antagonists of peroxisome proliferator-activated receptor delta signaling (AID 588535); conditions: HEK293T PPARd-UAS-bla, beta-lactamase FRET ratio, 18 h; 460 nm channel;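 also: cells co-treated with a PPAR-delta agonist as stimulator during compound exposure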
How it was run: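 Compounds tested in titration on PPAR-delta-UAS-bla HEK293T cells grown in charcoal/dextran-stripped serum (2%); beta-lactamase activity read via CCF4 emission at 460 and 530 nm.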

[7] = target: Vitamin D3 receptor (Homo sapiens) (UniProt P11473); experiment: qHTS assay for small molecule antagonists of vitamin D receptor signaling (AID 588541; calls by dose curve;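 also: receptor activated by calcitriol during compound treatment; % is scaled to controls: 0 for no effect and ±100 for the full control effect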)
Sequence of Vitamin D3 receptor (Homo sapiens) (P11473 whole entry, looked up): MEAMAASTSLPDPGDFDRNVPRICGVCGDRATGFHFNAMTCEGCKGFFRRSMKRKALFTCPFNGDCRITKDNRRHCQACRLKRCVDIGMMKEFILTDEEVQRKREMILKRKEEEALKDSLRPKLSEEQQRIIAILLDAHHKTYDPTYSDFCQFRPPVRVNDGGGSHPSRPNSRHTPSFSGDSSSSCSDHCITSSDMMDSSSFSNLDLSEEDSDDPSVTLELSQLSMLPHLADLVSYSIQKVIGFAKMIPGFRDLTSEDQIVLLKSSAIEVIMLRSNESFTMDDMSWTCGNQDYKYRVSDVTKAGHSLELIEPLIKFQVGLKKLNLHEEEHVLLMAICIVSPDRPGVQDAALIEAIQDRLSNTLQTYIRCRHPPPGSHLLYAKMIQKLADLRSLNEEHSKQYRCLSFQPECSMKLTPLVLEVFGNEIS
How it was run: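 VDR-UAS-bla HEK293T cells (2000/well, 2% charcoal-stripped FBS) were treated with titrated compounds plus 1-alpha,25-dihydroxyvitamin D3 (50 nM or 3 nM final) for 16 h at 37 C. CCF4 beta-lactamase fluorescence was read; Hill fits gave IC50.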

[8] = qHTS assay for small molecule agonists of retinoid X receptor alpha signaling (AID 588544); conditions: HEK293T RXRa-UAS-bla, beta-lactamase reporter, 18 h; 530 nm emission
[9] = qHTS assay for small molecule antagonists of retinoid X receptor alpha signaling (AID 588546; active = well fitted inhibition curve with a large enough effect in the signal ratio, with a control signal flat, not every such curve was filed as active; the % refers to the signal ratio;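 also: cells stimulated with 9-cis-retinoic acid as agonist; % is scaled to controls: 0 for no effect and ±100 for the full control effect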); conditions: HEK293T RXRa-UAS-bla, beta-lactamase ratio, antagonist mode; measured here: W530 green channel, cytotoxicity proxy
How it was run: (§1)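 Beta-lactamase reporter inhibition, read as CCF4 fluorescence ratio (ex 405, em 460/530 nm) after 2 h at RT. HEK293T UAS-bla cells, 2500/well, were stimulated with 9-cis-RA at 500 or 100 nM final alongside test compound for 18 h at 37 C.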

[10] = target: Retinoic acid receptor RXR-alpha (Homo sapiens) (UniProt P19793); experiment: as above; conditions: HEK293T RXRa-UAS-bla, beta-lactamase ratio, antagonist mode
Sequence of Retinoic acid receptor RXR-alpha (Homo sapiens) (P19793 whole entry, looked up): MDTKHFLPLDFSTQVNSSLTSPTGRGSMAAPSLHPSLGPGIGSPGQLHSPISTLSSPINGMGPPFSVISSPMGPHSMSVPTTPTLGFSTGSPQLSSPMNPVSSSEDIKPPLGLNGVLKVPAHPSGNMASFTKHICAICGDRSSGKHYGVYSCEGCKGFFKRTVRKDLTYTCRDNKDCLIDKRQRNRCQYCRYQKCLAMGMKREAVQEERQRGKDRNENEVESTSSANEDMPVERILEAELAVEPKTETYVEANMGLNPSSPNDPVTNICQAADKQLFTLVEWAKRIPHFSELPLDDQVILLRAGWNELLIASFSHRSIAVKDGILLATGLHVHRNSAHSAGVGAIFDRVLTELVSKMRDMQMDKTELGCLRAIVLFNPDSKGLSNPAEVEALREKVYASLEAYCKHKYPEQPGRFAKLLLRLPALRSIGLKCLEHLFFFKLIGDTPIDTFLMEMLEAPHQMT
How it was run: as §1

[11] = qHTS assay for environmental chemicals that activate the Aryl hydrocarbon Receptor (AhR) signaling pathway (AID 651777); conditions: 1A2-DRE human hepatoma cells, luciferase, 24 h; activation: stronger effect = higher value; also: % of control where 0% means no effect; nearly all actives have a fitted effect of over 15% in size
How it was run: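 Luminescence (One-Glo, 30 min, room temperature) reports AhR-driven luciferase in stably transfected human hepatoma cells bearing DRE and CYP1A2 promoter. Cells (1,200/well) were treated with compound for 24 hr at 37 C in qHTS format.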

[12] = target: Peroxisome proliferator-activated receptor alpha (Homo sapiens) (UniProt Q07869); experiment: qHTS assay for small molecule agonists of the peroxisome proliferator-activated receptor alpha (PPARalpha) signaling pathway (AID 651778); conditions: PathHunter PPARalpha complementation, chemiluminescence, 6 h; stronger effect = higher value; also: % of control where 0% means no effect
Sequence of Peroxisome proliferator-activated receptor alpha (Homo sapiens) (Q07869 whole entry, looked up): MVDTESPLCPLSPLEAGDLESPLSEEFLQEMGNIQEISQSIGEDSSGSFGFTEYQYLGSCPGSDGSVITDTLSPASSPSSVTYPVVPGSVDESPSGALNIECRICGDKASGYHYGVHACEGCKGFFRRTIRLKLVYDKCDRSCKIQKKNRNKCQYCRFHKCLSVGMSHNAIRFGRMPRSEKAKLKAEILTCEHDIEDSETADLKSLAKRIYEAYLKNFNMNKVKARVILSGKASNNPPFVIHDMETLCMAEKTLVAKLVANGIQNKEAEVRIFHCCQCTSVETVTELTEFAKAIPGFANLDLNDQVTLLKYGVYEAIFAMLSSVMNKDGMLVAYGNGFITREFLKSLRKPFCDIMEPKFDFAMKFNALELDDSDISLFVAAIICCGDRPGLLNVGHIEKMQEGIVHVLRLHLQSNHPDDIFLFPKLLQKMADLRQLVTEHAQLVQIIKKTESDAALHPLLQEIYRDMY
How it was run: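 Cells plated at 2,000/well and held overnight at 37 C, 5% CO2, then compound added by pin tool for 6 hr; after PathHunter detection reagent and 60 min at room temperature, chemiluminescence from enzyme complementation was read.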

[13] = qHTS assay for small molecule agonists of the antioxidant response element (ARE) signaling pathway measured by Nrf2-dependant transcriptional activity - cell viability counter screen (AID 720653; active = well fitted curve in the direction sought with a large enough effect in the repeat runs; an effect the other way counts as inactive or inconclusive; also: % is scaled to controls: 0 for no effect and ±100 for the full control effect); conditions: ARE-bla HepG2 viability, CellTiter-Glo ATP luminescence, 16 h; stronger effect = lower value
How it was run: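 ARE-bla HepG2 cells (2,000/well) rested 5 hrs at 37C/5% CO2, then exposed to compounds in DMSO for 16 hrs. Viability was read in the same wells as intracellular ATP by luminescence, 30 min at room temperature after reagent addition.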

[14] = qHTS assay for cell viability of HEK293 cells (AID 743288); conditions: ATP luminescence (CellTiter-Glo), 18 h; max response: stronger effect = lower value; also: % is scaled to controls: 0 for no effect and ±100 for the full control effect; nearly all actives have a fitted effect of over 50% in size
How it was run: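 ATP luminescence (CellTiter-Glo) reports metabolically competent cell number after parental HEK293 cells, 2,000/well, were treated with DMSO-dissolved compounds for 18 h at 37 C; reagent incubation 30 min, room temperature.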

[15] = qHTS assay for cell viability of the p53RE-bla HCT-116 cell line (AID 743292); also: % is scaled to controls: 0 for no effect and ±100 for the full control effect; nearly all actives have a fitted effect of over 55% in size
How it was run: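 ATP-based luminescent viability (CellTiter-Glo, 30 min RT) after 16 h compound treatment at 37 C of p53RE-bla HCT-116 cells, seeded at 4,000 cells/well and rested 5 h before dosing.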

[16] = target: Nuclear receptor subfamily 1 group I member 2 (Rattus norvegicus) (UniProt Q9R1A7); experiment: qHTS assay for small molecule activators of the rat pregnane X receptor (rPXR) signaling pathway (AID 651751; call rule not given here; also: 0% is about no effect); conditions: rPXR reporter cells, luciferase (One-Glo), 24 h
Sequence of Nuclear receptor subfamily 1 group I member 2 (Rattus norvegicus) (Q9R1A7 whole entry, looked up): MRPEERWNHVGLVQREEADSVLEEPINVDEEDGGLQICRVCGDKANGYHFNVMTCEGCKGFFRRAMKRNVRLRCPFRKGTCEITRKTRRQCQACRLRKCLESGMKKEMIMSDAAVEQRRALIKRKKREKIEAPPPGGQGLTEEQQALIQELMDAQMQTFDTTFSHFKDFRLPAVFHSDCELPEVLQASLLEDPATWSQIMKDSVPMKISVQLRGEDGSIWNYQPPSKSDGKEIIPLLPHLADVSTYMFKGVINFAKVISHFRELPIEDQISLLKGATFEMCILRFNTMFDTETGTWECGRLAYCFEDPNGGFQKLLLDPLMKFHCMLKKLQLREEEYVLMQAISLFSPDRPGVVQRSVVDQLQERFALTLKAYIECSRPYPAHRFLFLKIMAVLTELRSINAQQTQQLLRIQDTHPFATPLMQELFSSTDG

[17] = target: Peroxisome proliferator-activated receptor gamma (Homo sapiens) (UniProt P37231); experiment: qHTS assay for small molecule agonists of peroxisome proliferator-activated receptor gamma signaling (AID 588536; active = well fitted curve in the direction sought with a large enough effect in the signal ratio, with a control signal flat, not every such curve was filed as active; the % refers to the signal ratio;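 also: 0% = DMSO basal wells and 100% = rosiglitazone at 2 µM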)
Sequence of Peroxisome proliferator-activated receptor gamma (Homo sapiens) (P37231 whole entry, looked up): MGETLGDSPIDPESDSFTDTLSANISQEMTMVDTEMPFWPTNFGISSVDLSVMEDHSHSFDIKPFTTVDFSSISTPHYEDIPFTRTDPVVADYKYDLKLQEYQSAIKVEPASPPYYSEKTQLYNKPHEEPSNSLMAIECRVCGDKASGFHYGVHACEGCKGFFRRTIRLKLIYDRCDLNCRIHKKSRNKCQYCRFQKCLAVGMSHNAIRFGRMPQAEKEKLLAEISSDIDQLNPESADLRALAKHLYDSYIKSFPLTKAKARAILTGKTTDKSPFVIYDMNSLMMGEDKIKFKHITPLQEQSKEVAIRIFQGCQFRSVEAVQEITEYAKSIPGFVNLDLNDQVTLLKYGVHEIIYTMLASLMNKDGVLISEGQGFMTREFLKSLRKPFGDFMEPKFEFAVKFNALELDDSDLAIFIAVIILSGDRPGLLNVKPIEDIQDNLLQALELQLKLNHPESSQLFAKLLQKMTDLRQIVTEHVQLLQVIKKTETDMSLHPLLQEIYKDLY
How it was run: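 This is an agonist-mode beta-lactamase reporter assay in HEK293 PPAR-gamma-UAS-bla cells with 1% charcoal/dextran FBS. Compound titrations ran 16 h at 37 C before CCF4 detection. EC50 and efficacy are Hill fits scaled to 2 uM rosiglitazone (100%) and DMSO basal.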

[18] = qHTS assay for small molecule activators of the p53 signaling pathway (AID 651743; active = well fitted activation curve with a large enough effect in the signal ratio, not every such curve was filed as active; the % refers to the signal ratio; also: % of control where 0% means no effect); conditions: HCT-116 p53RE-bla, beta-lactamase FRET ratio, 16 h; activation: stronger effect = higher value
How it was run: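 Here HCT-116 cells with an integrated p53-responsive beta-lactamase gene were incubated with compounds (16 hours, 37 C) after a 5-hour plating period; beta-lactamase activity was detected as fluorescence intensity via B/G FRET substrate.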

[19] = target: Cytochrome P450 3A4 (Homo sapiens) (UniProt P08684); experiment: qHTS Assay for Activators of Cytochrome P450 3A4 (AID 885); also: nearly all actives have a fitted effect of over 65% in size
How it was run: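 Luminescent readout of luciferin formed from 25 uM Luciferin-PPXE (KM level) by 20 nM CYP3A4 in 200 mM KPO4, with 60 min NADPH-driven reaction at room temperature after 10 min compound exposure. Ketoconazole (57 uM) defined 100% inhibition.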

[20] = measured here: cell count channel max response
[21] = measured here: lipid channel max response

CC1O[C@@H](OC2CC(O)[C@@]3(CO)C4C(O)C[C@@]5(C)C(C6=CC(=O)OC6)CC[C@]5(O)C4CC[C@]3(O)C2)C(O)C(O)C1O (stereo partly drawn)
Potency [1]: inactive
Potency [2]: inactive
Potency [3]: inactive
activity change, negative = inhibition [4]: 3.6% (inactive)
max response [4, 20]: 6.17%
max response [4, 21]: 13.6%
Potency [5]: inactive

COc1cc2c(cc1OC)[C@@H]1C(=O)c3ccc(O)c(CC=C(C)C)c3OC1CO2 (stereo partly drawn)
Potency [1]: inactive
Potency [2]: inactive
Potency [3]: inactive
activity change, negative = inhibition [4]: 7.74% (inactive)
max response [4, 20]: 14.6%
max response [4, 21]: 25.6%
Potency [5]: inactive

COC(=O)COc1cc(Cl)c(Cl)cc1Cl
Potency [1]: inactive
Potency [2]: inactive
Potency [3]: inactive
activity change, negative = inhibition [4]: 2.27% (inactive)
max response [4, 20]: 13.1%
max response [4, 21]: 15.5%
Potency [5]: inactive

O=C(O)COc1cc(Cl)c(Cl)cc1Cl
Potency [1]: inactive
Potency [2]: inactive
Potency [3]: inactive
activity change, negative = inhibition [4]: 1.28% (inactive)
max response [4, 20]: 13.2%
max response [4, 21]: 18.6%
Potency [5]: inactive
max response [6]: 15.2%
outcome [7]: inactive
max response [8]: 28.5%
max response [9]: 20.3%
max response [10]: -33.7% (inactive)
activation [11]: 0.686% (inactive)
max response [12]: -1.8% (inactive)
max response [13]: -9.62% (inactive)
max response [14]: -0.339% (inactive)
Potency [15]: inactive
max response [16]: -2.98% (inactive)

CC(C)OC(=O)Nc1cccc(Cl)c1
Potency [1]: inactive
Potency [2]: inactive
Potency [3]: inactive
activity change, negative = inhibition [4]: 8.95% (inactive)
max response [4, 20]: 5.17%
max response [4, 21]: 15.8%
Potency [5]: inactive
max response [6]: 2.77%
outcome [17]: inactive
outcome [7]: inactive
max response [8]: -7.86%
max response [9]: -4.63%
max response [10]: 4.34% (inactive)
activation [18]: 1.93% (inactive)
max response [12]: -1.91% (inactive)
max response [13]: -10.2% (inactive)
Potency [15]: inactive

N#C/C(=C\c1cccc(O)c1)C(=O)O
Potency [1]: inactive
Potency [2]: inactive
Potency [3]: inactive
activity change, negative = inhibition [4]: 5.07% (inactive)
max response [4, 20]: 0.883%
max response [4, 21]: 7.48%
Potency [5]: inactive

CCC(=O)Nc1ccc(Cl)c(Cl)c1
Potency [1]: 15.8 µM (active)
Potency [19]: inactive
Potency [2]: inactive
Potency [3]: inactive
activity change, negative = inhibition [4]: 7.8% (inactive)
max response [4, 20]: 9.78%
max response [4, 21]: 21.3%
Potency [5]: inactive
outcome [17]: inactive
outcome [7]: inactive
max response [8]: 4.16%
max response [9]: -13.9%
max response [10]: -5.6% (inactive)
activation [18]: 4.6% (inactive)
activation [11]: 4.76% (inactive)
max response [12]: -0.456% (inactive)
max response [13]: -7.64% (inactive)
max response [14]: 1.17% (inactive)
Potency [15]: inactive
max response [16]: 6.65% (inactive)
